Screens as filed in PubChem BioAssay.
This is one part of a sample in which hits are shown more often than they occur.
Pf Dd2 inh = blocks in vitro growth of P. falciparum Dd2; Potency, µM (doses to about 28.9 µM), without a hit: at the highest dose activity, negative = inhibition, hits mostly inhibitors; P. falciparum Dd2 growth, SYBR Green, 72 h; 4.3% of 120,000 active; active means well fitted inhibition curve with a large enough effect;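 further: plate controls were DMSO vehicle for no effect and reference drug for full effect; nearly all actives have a fitted effect of over 65% in size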
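Readout: SYBR Green fluorescence, 485 nm excitation, 535 nm emission, after ~16 h lysis at 37C. Before that, Dd2-infected red cells (2.5% hematocrit) grew 72 h with compound, 29 uM top final concentration.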
The depositor's hits bear a star; i = inactive; [ ] = remark or other dose. Potency means the concentration at half of the fitted maximal effect.

SMILES	Pf Dd2 inh
Cn1nc(C(=O)N2CC[C@H]3C(=O)NCCCCCCN(Cc4ccncc4)[C@@H]3C2)c2ccccc21	i
CCNc1ncnc2sc3c(c12)CCN(C(=O)c1ccnn1C)C3	11µM*
Cc1ccccc1NC(=O)C1=NO[C@@H]2CN(CCc3ccccc3)C[C@H]12	-15%[44.1 µM]
Cc1nc(C)c(C(=O)NC2CCc3nn(CC4CC4)c(=O)n3CC2)s1 (configuration not stated)	7%
CC(=O)N1CCN(c2cc(-c3noc([C@@H]4CCCN4Cc4ccc(CO)o4)n3)ccn2)CC1	i
Brc1ccc(Nc2c3c(nc4nncn24)CCC3)cc1	4µM*
CCC(CC)NCc1cccnc1Oc1ccccc1	13µM*
Cc1ccc(C)c(C(=O)NCc2nnc3cc(-c4nc(C5CC5)no4)ccn23)c1	i
O=C(NC1CCCCC1)N1CC(c2nnc(-c3ccncc3)o2)C2(CCOCC2)C1 (configuration not stated)	0%
O=C(Cc1ccccc1)N1CCC2(CNc3ccccc3[S+](=O)([O-])N2)C1 (configuration not stated)	i
COc1ccc(CC(=O)N2[C@@H]3CC[C@H]2CC(NC(=O)c2ccc(F)cc2)C3)cc1OC (some centres not stated)	i
CC1=C(C(=O)Nc2ccc(Cl)cc2)C(c2ccccc2F)n2nc(SCc3cccc(Cl)c3)nc2N1 (configuration not stated)	36%
CC(=O)c1ccc(N2CCN(S(=O)(=O)c3ccc4[nH]c5c(c4c3)CCCCC5)CC2)cc1	i
CN(C)c1ncccc1CNC(=O)COc1ccccc1Cl	-12%
CCc1cc(=O)n(CC(=O)Nc2ccc(OC)c(OC)c2)c(-c2ccccc2)n1	i
CCn1cc(S(=O)(=O)N2CCn3c(nn(CC4CC4)c3=O)C2)cn1	-7%
COCCn1ncc(N2CCCC(CC(=O)NCc3ccc(C)cc3)C2)cc1=O (configuration not stated)	20%
O=C(NCc1ccc(Cl)cc1)C1CCCN(C2CCN(C(=O)C3CC3)CC2)C1 (configuration not stated)	i
COc1cccc(N2CCN(C(=O)Cn3c(-c4cccs4)cc4ccccc43)CC2)c1	-16%
O=C(CCC1CCCC1)N1CCCCCC1CN1CCOCC1 (configuration not stated)	i
COCCNC(=O)Cc1csc2nc(C)c(-c3cc(C)n(-c4ccccc4F)n3)c(=O)n12	-15%
COc1ccccc1CC(=O)Nc1ccc2ncnc(N3CCCCC3)c2c1	i
CCOC(=O)c1cnc2c(C)c(Cl)ccc2c1NCCc1ccccc1	-10%
CCOc1ccc(NC(=O)Nc2cc3c(cc2N2CCCCC2)n(C)c(=O)n3C)cc1	-15%
Cc1cnc(CC2CCN(C(=O)CCc3c[nH]c4ccccc34)C2)n1CC1CC1 (configuration not stated)	i
SMILES	Pf Dd2 inh
Cc1[nH]c2ccccc2c1SCCNC(=O)c1ccccc1F	-8%
Cc1nc(Nc2ccc(Cl)cc2)cc(-c2ccccc2)n1	8.9µM*
Cc1ccc(CNC(=O)c2ccc(Cn3c(SCc4ccccc4F)nc4cccnc43)cc2)cc1	i
Cc1noc(-c2cn(C3CCN(C(=O)c4cc(F)ccc4F)CC3)nn2)n1	i
COCCN1Cc2ccc(NCC(C)C)nc2C(C)(C(=O)NCc2cccnc2)C1 (configuration not stated)	-17%[44.1 µM]
Cc1cccc(Cn2c(SCc3ccc(C(=O)NC4CCCCC4)cc3)nc3ccncc32)c1	-16%
Cc1ccc(CN(C(=O)c2ccco2)c2ccc(CC(=O)N(C)Cc3ccccc3)cc2)cc1	-27%
COc1ccc(S(=O)(=O)N2CCC3(CC2)CC(OC)CCO3)cc1 (configuration not stated)	12%
CCc1ccc(NC(=O)Cn2cccc2-c2nc(-c3ccc(OC)c(F)c3)no2)cc1	2µM*
O=C(C1CC1)N1CCC(OC2CCN(Cc3cccnc3)CC2)CC1	-7%
COc1cc(CN2CCC3(Cc4ccccc4CNC3=O)C2)cc(OC)c1 (configuration not stated)	-13%
Cc1ccc(NC(=O)N2CCc3c(C(=O)NCCc4ccccn4)cccc32)cc1	-18%
O=C(NCCc1noc(C2CC2)n1)C1CCCC1	9%
CC(C)C[C@@H]1N[C@H](C(=O)NCc2ccccc2Cl)Cc2c[nH]c3cccc1c23	i
Cc1noc(C)c1[S+](=O)([O-])N1CCCC2(C1)C(=NC1CCCCC1)NC(=O)N2c1cccnc1 (configuration not stated)	i
CCCc1nnc(NC(=O)C2c3ccccc3C(=O)N(CCOC)C23CCCCC3)s1 (configuration not stated)	10µM*
CCN1c2cc(C(=O)NCc3cc(OC)ccc3OC)ccc2C(=O)N2CCCCC21 (configuration not stated)	-4%
C=CCn1cc2c3c(cccc31)[C@H](CC(C)C)N[C@H](C(=O)NCc1ccccn1)C2	11µM*
Cc1[nH]c2ccccc2c1CC(=O)NC1CCCc2nc(N(C)C)ncc21 (configuration not stated)	-6%
Cc1cccc(NC(=O)Cn2c(-c3ccccc3)nc(C)cc2=O)c1	-12%
COc1ccc(S(=O)(=O)N[C@H]2C[C@@H](c3nc(-c4ccc(OC(F)(F)F)cc4)no3)N(C)C2)cc1	i
O=C(Nc1ccccc1)N(Cc1ccc2c(c1)OCO2)C1CCN(Cc2ccccc2)CC1	-28%
CCOCC1(C)COc2ccc(C(=O)Nc3cccc(N(C)C)c3)cc2N1 (configuration not stated)	3.2µM*
CCCS(=O)(=O)c1nc(S(=O)(=O)c2ccc(C)cc2)c(N(CC)CC)s1	i
